Test results from ChEMBL document CHEMBL3433997, “St. Jude Leishmania screening dataset” (2016).

The compounds below were run against Hexose transporter 1 (Plasmodium falciparum) (UniProt O97467) (assay: ST_JUDE_LEISH: Cytotoxicity at 2uM final concentration against transgenic Leishmania Mexicana promastigotes LmPfHT that are glucose transport deficient and complemented with the Plasmodium falciparum hexose transporter. Activity is measured by DNA content using SYBR green in vitro).
Assay type: functional

**Q.** CN1CCN(CCCNCc2ccc(Nc3nccc(Nc4ccc(Oc5ccccc5)cc4)n3)cc2)CC1 was tested. Which inhibition did it give?
**A.** Its inhibition is 1.17%.

**Q.** O=C(/C=C/c1ccc(Cl)c(Cl)c1)NCCCCCN1CCC(NC(=O)Nc2cccc(Cl)c2Cl)CC1 was tested. Which inhibition did it give?
**A.** Its inhibition is -0.39%.

**Q.** With COc1ccc2c(c1C1CCN(CCCCNC(=O)c3ccc(-c4ccc(Cl)cn4)cc3)CC1)CCCC2 as the compound, how does the inhibition read?
**A.** Its inhibition is 2.74%.

**Q.** With CN1CCN(c2ccc(Cl)cc2NC(=O)C2COc3ccccc3O2)CC1 (stereo not given) as the compound, how does the inhibition read?
**A.** Its inhibition is 1.77%.

**Q.** For Cc1ccc(Nc2nccc(Nc3ccc4c(C)n[nH]c4c3)n2)cc1F, which inhibition is on record?
**A.** The inhibition was 4.19%.

**Q.** How did the inhibition turn out when CN(C)CCOc1ccc2nc(-c3cccc(OCc4ccccc4)c3)[nH]c2c1C#N was run?
**A.** The inhibition was 1.25%.

**Q.** How did the inhibition turn out when CO/C(=C\C=C\c1cc2cc(Cl)c(Cl)cc2[nH]1)C(=O)NC1CC2CCCC(C1)N2C (stereo not given) was run?
**A.** Its inhibition is 0.66%.

**Q.** For Cc1cc(N2CCN(CC3CCCCC3)CC2)nc(Nc2ccc(Br)cc2)n1, which inhibition is on record?
**A.** The inhibition was 3.17%.

**Q.** Which inhibition does the source give for Cc1cc(=O)[nH]c2cc(Nc3ccnc(Nc4cccc(C(N)=O)c4)n3)ccc12 here?
**A.** Its inhibition is 3.83%.

**Q.** For CC(C)CCNC(=O)C1Cc2c([nH]c3cc(Br)ccc23)C2(CCN(CCc3ccccc3)CC2)N1 (stereo not given), which inhibition is on record?
**A.** The inhibition was 2.47%.

**Q.** O=C(NCCCN1CCC(N2CCCCC2)CC1)c1ccc(N2CCOc3ccccc32)s1 was tested. Which inhibition did it give?
**A.** The inhibition was 0.98%.

**Q.** With COCCNCc1cccc(-c2ccccc2CN(C(=O)c2ccc3c(c2)OCO3)c2ccc(OC)cc2)c1 as the compound, how does the inhibition read?
**A.** Its inhibition is 4.93%.

**Q.** For N=C(N)NC(=O)Nc1cc(F)c(Cl)c(Cl)c1, which inhibition is on record?
**A.** The inhibition was 10.5%.

**Q.** Which inhibition does the source give for Cc1cc2ccc(/C=C/C(=O)NC3CCC(CCN4CCc5ccc(C#N)cc5CC4)CC3)cc2[nH]1 (stereo not given) here?
**A.** The inhibition was 5.55%.

**Q.** How did the inhibition turn out when O=C(Nc1ccc(OC2CCN(Cc3ccccc3)CC2)c(Cl)c1)c1ccsc1 was run?
**A.** Its inhibition is 2.35%.
